Test results reported in PubChem BioAssay AID624296 (National Center for Advancing Translational Sciences (NCATS), 2012).
Among all 350,000 compounds or so, about 9,900 (2.8%) were called active. A call without a number means that no potency is given here. About 15% were inconclusive and are not listed. This is one part of a sample in which actives are shown more often than they occur. Calls come from the whole dose curve; as a rule, active = well fitted activation curve with a large enough effect; inconclusive = small, poorly fitted or top-dose-only effect; inactive = no such curve, though single readings can be large or run the other way.

Assay: A quantitative high throughput screen for small molecules that induce DNA re-replication in MCF 10a normal breast cells. Note: nearly all actives have a fitted effect of over 50% in size.
Conditions: MCF 10A DNA re-replication, Hoechst nuclear intensity, 48 h; series mostly up to 46.1 µM
Source text: H Molecular Libraries Probe Production Network [MLPCN]
NIH Chemical Genomics Center [NCGC]
Assay Provider: Melvin DePamphilis, NICHD, NIH
Eukaryotic cells normally restrict genome duplication to once per cell division. When this process is aberrant, DNA re-replication occurs when cells reinitiate DNA replication before the first round of replication is complete. DNA re-replication induces the DNA damage response, arrests cell proliferation, and triggers apoptosis. The cell cycle components cyclin A, Cdt-1, Cdc6 and geminin are critical regulators of this process and their misregulation results in DNA re-replication in normal and cancer cells. To identify compounds that induce re-replication in normal cells, an image-based assay was used to measure DNA content of nuclei, as detected by the fluorescent DNA binding dye, Hoechst. Cell nuclei were imaged by a fluorescence scanning plate imager and compounds that induce DNA re-replication were identified by the increase of nuclei with elevated fluorescence intensity
For screening, 250 cells in 5 uL/well were dispensed into black clear 1536-well plates (Aurora) using a solenoid-based dispenser. Following transfer of 23 nL compound or DMSO vehicle by a pin tool, the plates were incubated 48 hr at 37 C and 5% CO2. After addition of 1 uL/well Hoescht stain, the plates were incubated 40 min at 37 C, 5% CO2 and total intensity of fluorescent objects (nuclei) were enumerated by an Acumen Explorer Ex3 (TTP LabTech) fluorescence scanning plate imager (405 nm excitation, 500-530 nm emission).
Keywords: NIH Roadmap, MLPCN, MLI, MLSMR, qHTS, NCGC, DNA replication, cancer
Potency is the fitted concentration of half-maximal effect.

SMILES | Potency
Cc1ccc(S(=O)(=O)N2[C@@H](c3ccccc3F)C(C(=O)O)=CC[C@H]2c2ccc(Cl)cc2)cc1 | 7.31 µM (active)
CCOC(=O)N1CCN(CC(=O)c2c(C)[nH]c3ccccc23)CC1 | inactive
Cn1nccc1CNC(=O)c1ccnn1C | inactive
NC(N)=Nc1nc(-c2ccccc2)c2cc(Cl)ccc2n1 | inactive
COc1ccccc1N1CC(O)=C(c2nc3ccccc3s2)C1=N | inactive
Cc1oc2cc(Br)c(O)c(Br)c2c1C(=O)c1ccccc1 | inactive
COc1ccc2c(c1)C(SCC(=O)NCc1ccccc1)CC(C)(C)O2 (centres undefined) | inactive
Cc1ccc2nc(N3C(=O)C(O)=C(C(=O)c4ccco4)C3c3cccc(O)c3)sc2c1 (centres undefined) | 23.1 µM (active)
COc1ccc(OC(C)C(=O)NCCc2nc3ccccc3[nH]2)cc1 (centres undefined) | inactive
CC1CCN(C(=S)c2cccc([N+](=O)[O-])c2)CC1 | inactive
COc1ccccc1C(=O)Nn1c(-c2cccs2)nc2ccccc2c1=O | inactive
CCC1(CC)NC(=O)N(CC(=O)OCC(=O)c2cc(C)c(C)cc2C)C1=O | inactive
O=C(O)c1ccc(N/N=C/c2cn(-c3ccccc3)nc2-c2cccs2)cc1 | 23.1 µM (active)
Cc1nc2ccccc2c(=O)n1Cc1ccc([N+](=O)[O-])cc1 | inactive
CCOC(=O)CC(=O)CSc1nc(-c2ccccc2)cc(-c2ccc(Cl)cc2)c1C#N | 11.6 µM (active)
Cc1csc(NC(=O)c2ccc(-c3ccc(Cl)cc3Cl)o2)n1 | 18.4 µM (active)
CCOC(=O)C1=C(C)N(C[C@@H]2CC[C@@H](Cc3ccc(-c4ccccc4)cc3)O2)C(=O)NC1c1ccc([N+](=O)[O-])cc1 (some centres undefined) | inactive
S=c1[nH]nc(-c2ccncc2)n1/N=C/c1ccccc1Cl | inactive
COc1ccc(/C=N/NC(=O)CNC(=O)c2ccc(S(=O)(=O)N3CCCC3)cc2)c(OC)c1 | inactive
Cc1nc2sc(C(=O)c3ccccc3)c(N)c2c2c1CCCC2 | 14.6 µM (active)
CCCOc1ccc(C(=O)CCC(=O)OC(C)C(=O)Nc2ccc(NC(C)=O)cc2)cc1 (centres undefined) | inactive
COc1ccc(/C=C/C(=O)Nc2ccc(C)cc2)cc1S(=O)(=O)N1CCOCC1 | inactive

SMILES | Potency
O=C(c1cccc(S(=O)(=O)N2CCCCCC2)c1)N1CCN(Cc2ccccc2)CC1 | inactive
CCN1C[C@@H]2[C@@H]3C(=O)N(Cc4ccccc4)C(=O)[C@@H]3[C@](C)(C1=O)N2C(=O)c1ccc(C(C)(C)C)cc1 | inactive
COc1ccccc1-n1nnnc1SCC(=O)NC(=O)Cc1ccccc1 | inactive
COc1ccc(S(=O)(=O)N2CCN(C(C)C(=O)Nc3ccc(C(C)C)cc3)CC2)cc1 (centres undefined) | inactive
CC(=O)Oc1ccccc1C1=NN(C(C)=O)C(c2ccccc2)C1 (centres undefined) | inactive
O=C(CN1C(=O)NC2(CCOc3ccccc32)C1=O)Nc1cccc([N+](=O)[O-])c1 (centres undefined) | inactive
COc1cc(C2C(C(=O)c3ccc(C)o3)=C(O)C(=O)N2CCc2ccccc2)ccc1O (centres undefined) | inactive
C/C=C/c1ccc(OCC(=O)NNC(=O)CN(C)S(=O)(=O)c2ccc(C)cc2)c(OC)c1 | inactive
CCOC(=O)C1(Cc2cccc(OC)c2)CCN(Cc2csc(C(C)=O)c2)CC1 | 8.2 µM (active)
CCN(/N=C/c1ccccc1)c1cc(=O)n(C)c(=O)[nH]1 | inactive
CCOC(=O)/C=c1\s/c(=C\c2ccccc2OC)c(=O)n1CC(=O)N1CCOCC1 | inactive
CC(C)COc1ccc(C(=O)NNC(=O)CCC(=O)c2cccs2)cc1 | inactive
c1ccc(-n2nnnc2-c2cccnc2)cc1 | inactive
O=C(c1ccc(S(=O)(=O)NCc2ccco2)cc1)N1CCN(c2ccccc2)CC1 | inactive
Cc1ccc2c(O)c(Cc3ccccc3)c(=O)[nH]c2n1 | inactive
COc1ccccc1C1CCN(c2ccc([N+](=O)[O-])cn2)CC1 | inactive
O=S(=O)(Cc1ccc(Cl)cc1Cl)c1ccc(Cl)cc1 | 0.651 µM (active)
COc1ccc(/C=N/NC(=O)c2ccc3c(c2)OCCO3)c(OC)c1 | inactive
CCOC(=O)c1sc(=S)n2c1[nH]c(=O)c1ccc(C(=O)OC)cc12 | inactive
CC[C@]1(O)CC2CN(CCc3c([nH]c4ccccc34)[C@@](C(=O)OC)(c3cc4c(cc3OC)N(C=O)[C@H]3[C@@](O)(C(=O)OC)[C@H](OC(C)=O)[C@]5(CC)C=CCN6CC[C@]43[C@@H]65)C2)C1 (some centres undefined) | 0.651 µM (active)
CC(C)c1cc(NCc2ccccn2)n2c(nc3ccccc32)c1C#N | inactive
Cn1c(SCC(=O)Nc2nccs2)nnc1-c1cccnc1 | inactive

SMILES | Potency
CCCC(O)(CCC)C(=O)NN(C(=O)CCl)c1cccc(C)c1 | 14.6 µM (active)
Cc1nc2ccc(N)nc2nc1C | inactive
O=C(C1=C[C@H](c2coc3ccccc3c2=O)C[C@H](OCc2ccc(CO)cc2)O1)N1CCOCC1 | inactive
CCCCN1CC(COc2ccccc2)Oc2cccc(F)c2S1(=O)=O (centres undefined) | inactive
COc1ccc(C)cc1Nc1nc(-c2c(C)[nH]c3ccccc23)cs1 | 18.4 µM (active)
CC1CC(C)CN(CC(=O)N2c3ccccc3CCc3ccccc32)C1 (centres undefined) | inactive
O=c1c(-c2ccccc2)coc2cc(O)ccc12 | inactive
C/C(=N/OC(=O)c1c(-c2c(F)cccc2Cl)noc1C)c1cnccn1 | inactive
CC(C)N(C(=O)CSc1nnc(NC2CC2)s1)c1ccccc1 | inactive
COc1ccc(-c2nn(-c3ccccc3)cc2/C=C2/SC(=S)N(CCCC(=O)O)C2=O)c(C)c1 | inactive
O=c1oc2cc(O)ccc2cc1-c1ccc(F)cc1 | 14.6 µM (active)
COc1ccc(CNC(=O)CN2C(=O)NC3(CCCc4sccc43)C2=O)cc1 (centres undefined) | inactive
CC(C)(C)OC(=O)C[C@@H]1C/C=C\C[C@@H](CC(=O)N[C@H](CO)Cc2ccccc2)C(=O)NC[C@@H](c2ccccc2)OC1=O | inactive
Cc1noc(C)c1C(=O)N1CCOCC1 | inactive
Cc1ccc(C(C)C)cc1OCCN1CCCC1 | inactive
CCOc1ccc(OCC)c(NC(=O)CCS(=O)(=O)c2ccc(C)cc2)c1 | inactive
O=C1c2ccccc2[C@@H]2C[C@@H](O)[C@H](Nc3ccccc3Cl)CCN12 | inactive
O=C(CSc1ccccc1)Nc1cc(Cl)ccc1Oc1ccccc1 | inactive
CC(C)(C)OC(=O)C[C@@H]1C/C=C\C[C@@H](CC(=O)NCCO)C(=O)N[C@H](Cc2c[nH]c3ccccc23)COC1=O | inactive
COc1cc(N)c(Cl)cc1C(=O)OCC(=O)c1ccc2c(c1)NC(=O)CO2 | inactive
